Screens as filed in PubChem BioAssay.
SNCA expr inh – SNCA gene expression inhibition; HEK-293 SNCA-luciferase knock-in, luminescence, 24 h; Potency, µM (doses to about 57.2 µM), without a hit: at the top dose activity change, negative = inhibition, most hits filed as inhibitors; hit rate 0.17% among 140,000; AID 1671194;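 also: potency is read from the fitted curve at half-maximal effect; plate controls were DMSO cells for no effect and cell-free wells for full effect; nearly all actives have a fitted effect of over 45% in size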
KDM5B inhibitor – blocks human KDM5B histone demethylase activity. Potency, µM (series often up to 57.7 µM), most hits filed as inhibitors. KDM5B demethylase, FDH-coupled NADH fluorescence (FDH is formaldehyde dehydrogenase). Q9UGL1. hit rate 2.6% among 220,000. AID 1347165; also: potency is read from the fitted curve at half-maximal effect; 0% is about no effect; nearly all actives have a fitted effect of over 70% in size
Target sequence (Q9UGL1 whole entry, looked up): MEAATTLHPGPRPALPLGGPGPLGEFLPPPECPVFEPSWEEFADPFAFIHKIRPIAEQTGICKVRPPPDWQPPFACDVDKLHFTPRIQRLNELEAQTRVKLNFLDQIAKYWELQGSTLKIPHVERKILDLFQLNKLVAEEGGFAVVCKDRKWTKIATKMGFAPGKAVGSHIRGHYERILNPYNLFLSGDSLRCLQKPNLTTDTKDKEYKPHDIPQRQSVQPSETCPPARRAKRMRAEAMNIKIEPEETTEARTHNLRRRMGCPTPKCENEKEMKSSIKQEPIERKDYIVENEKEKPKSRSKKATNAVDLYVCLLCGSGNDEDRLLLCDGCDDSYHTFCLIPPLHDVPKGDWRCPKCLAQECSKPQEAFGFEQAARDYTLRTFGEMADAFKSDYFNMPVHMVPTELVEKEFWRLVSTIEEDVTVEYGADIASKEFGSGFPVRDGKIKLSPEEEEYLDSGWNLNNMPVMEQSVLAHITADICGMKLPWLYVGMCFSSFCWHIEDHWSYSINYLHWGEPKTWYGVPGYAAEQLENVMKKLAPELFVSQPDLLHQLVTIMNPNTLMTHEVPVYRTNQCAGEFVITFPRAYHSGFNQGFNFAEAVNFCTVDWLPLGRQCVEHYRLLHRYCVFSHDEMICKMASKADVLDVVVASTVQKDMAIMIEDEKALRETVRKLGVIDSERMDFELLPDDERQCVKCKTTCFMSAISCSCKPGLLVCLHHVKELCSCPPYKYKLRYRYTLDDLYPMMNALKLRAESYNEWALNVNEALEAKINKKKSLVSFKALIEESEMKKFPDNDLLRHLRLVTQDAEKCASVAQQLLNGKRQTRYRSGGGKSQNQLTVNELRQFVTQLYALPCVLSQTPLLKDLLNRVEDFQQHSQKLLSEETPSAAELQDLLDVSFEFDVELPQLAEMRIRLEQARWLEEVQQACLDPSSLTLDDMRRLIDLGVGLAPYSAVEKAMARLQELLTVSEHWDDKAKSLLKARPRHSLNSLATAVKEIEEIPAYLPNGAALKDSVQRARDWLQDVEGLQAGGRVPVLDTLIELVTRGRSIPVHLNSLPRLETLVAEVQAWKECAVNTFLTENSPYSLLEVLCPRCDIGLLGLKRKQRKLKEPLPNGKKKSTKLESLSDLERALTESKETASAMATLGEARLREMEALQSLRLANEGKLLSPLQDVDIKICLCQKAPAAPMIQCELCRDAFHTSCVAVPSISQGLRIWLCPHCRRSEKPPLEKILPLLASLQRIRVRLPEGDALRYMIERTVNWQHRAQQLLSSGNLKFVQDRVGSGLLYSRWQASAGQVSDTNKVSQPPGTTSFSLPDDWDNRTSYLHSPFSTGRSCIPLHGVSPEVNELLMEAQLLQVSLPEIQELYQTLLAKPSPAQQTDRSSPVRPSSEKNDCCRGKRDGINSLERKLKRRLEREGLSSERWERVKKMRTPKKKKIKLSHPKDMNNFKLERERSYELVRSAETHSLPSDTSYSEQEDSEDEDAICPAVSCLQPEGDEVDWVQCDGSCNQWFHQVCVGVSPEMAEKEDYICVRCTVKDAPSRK
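qHTS format, multiple compound concentrations. Buffer 50 mM HEPES pH 7.5/0.01% Tween-20; 200 nM KDM5BΔAP final; 10 min compound preincubation; substrate-mix levels 12.5 µM peptide, 25 µM α-KG, 0.25 mM NAD⁺; 30 min RT; ΔRFU.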
SNCA viab count – reduces viability of HEK-293 SNCA reporter cells; HEK-293-SNCA-luc viability, GF-AFC fluorescence, 24 h; Potency, µM (series often up to 57.1 µM), for inactives: at the top dose activity change, negative = cytotoxicity, usual class: cytotoxic; hit rate 0.12% among 150,000; AID 1671193;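 also: potency is read from the fitted curve at half-maximal effect; 0% = DMSO-treated cells and -100% = medium-only wells without cells; nearly all actives have a fitted effect of over 30% in size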
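Cytotoxicity counterscreen: after 24 h compound treatment of genome-edited SNCA-luciferase HEK-293 cells, live-cell protease substrate GF-AFC read by fluorescence after 30 min; activity scaled between DMSO (0%) and medium-only (-100%), curves Hill-fitted.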
IP6K1 inh – inhibitors of human IP6K1 | IP6K1 kinase, ADP-Glo luminescence, 2 h; hits give low values | activity change, % (series mostly up to about 58 µM) | hit rate 0.81% among 140,000; in the data active = activity change below about -25%; also: % is scaled to controls: 0 for no effect and ±100 for the full control effect
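ADP-Glo luminescence measures ADP made by human IP6K1 during a 2 h RT reaction with ATP/IP6 (mix at 1.3 mM/130 uM); top library doses 57.5 and 19.1 uM final.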
Starred values were filed as active, the others as inactive; i = inactive; ? = inconclusive; · = not tested or not shown; [ ] = dose if it differs, or a comment. The list is not random: actives were taken first. Their share in the collection is about 2.8%. Unless noted, calls follow the shape of the dose curve; as a rule, active = well fitted curve in the direction sought with a large enough effect; inconclusive = small, poorly fitted or top-dose-only effect, or another doubt; inactive = no such curve, though single readings can be large; an effect the other way counts as inactive or inconclusive.

SMILES	SNCA expr inh	KDM5B inhibitor	SNCA viab count	IP6K1 inh
O=C1CC2(CCN(CC3CCNC3)C2)Nc2ccccc2N1 (centres undefined)	8%[87.6 µM]	112µM*	6%[87.6 µM]	17
COc1ncccc1C(=O)N1CCc2onc(-c3cccc4ccccc34)c2C1	15%	?	10%	-6
CCCCCCNc1nc2ccccc2nc1NS(=O)(=O)c1ccc(F)cc1	·	i	·	·
CC1(CCCCN2CCOCC2)COc2ccc(C(=O)NCc3cccc(F)c3)cc2N1 (centres undefined)	32%	28µM*	4%	4
CCOCCCNC(=O)C1CCCN1Cc1cccc(-c2ccc(C)c(Cl)c2)c1 (centres undefined)	·	·	·	8
COc1ccc(-c2ccc3c(n2)CN(CCOc2ccccc2)C(=O)CO3)cc1	-3%[87.6 µM]	13µM*	4%[87.6 µM]	-9
COc1cccc(-c2cc3c(=O)n(CCNC(=O)c4ccc(OC)c(F)c4)ccn3n2)c1	10%	20µM*	8%	-7
O=S(=O)(NC[C@H]1O[C@@H](CO)[C@@H](O)[C@H]1N1CCN(c2ccccn2)CC1)c1ccc(Cl)cc1	34%	28µM*	4%	-2
Cc1ccc(CNC(=O)C2CCN(S(=O)(=O)/C=C/c3ccccc3)CC2)cc1	·	i	·	·
COc1ccccc1-c1cc(C(=O)NC2CCC2)c2cnn(C)c2n1	·	·	·	-3
COc1ccc(-c2ccc3c(n2)CN(C)C(=O)CO3)cc1	210%[87.6 µM]	35µM*	-4%[87.6 µM]	-2
COc1cccc(-c2nc(N3CCOCC3)cc3c2CN(C)C3=O)c1OC	0%[87.6 µM]	40µM*	?	10
O=[S+]([O-])(NC1CCN(c2ccc3nnc(C4CC4)n3n2)C1)c1cccc(C(F)(F)F)c1 (centres undefined)	·	·	·	20
Cn1ncc2c(C(=O)Nc3ccccc3F)cc(-c3ccc(C(F)(F)F)cc3)nc21	·	·	·	-10
CN1CCN(c2ccc3ncc(Nc4cccc(C(F)(F)F)c4)n3n2)CC1	-6%[87.6 µM]	?	-4%[87.6 µM]	-16
COc1ccc(-c2ccnc3ncnn23)c(F)c1	26%	28µM*	9%	-12
Cc1noc(C)c1-c1cc2cc(CO)oc2c(N2CCN(c3ccccn3)CC2)n1	56%[87.6 µM]	?	-12%[87.6 µM]	16
c1ccc(-c2ccnc3nc(C4CC4)nn23)cc1	10%	28µM*	12%	7
COc1ccc(C2Cn3nnc(-c4nc(-c5ccccc5OC)no4)c3CO2)cc1 (centres undefined)	-11%	28µM*	-5%	-10
CC1=C[C@@H](CNC(=O)c2ccnc(Cl)c2)[C@H](C(C)C)C[C@H]1Cc1nc2ccc(C)cc2[nH]1	?	?	?	1
Cc1cc(C[C@@H]2COC[C@@H]2NC(=O)c2cc(CC(C)C)nc(N)n2)on1	-17%	32µM*	-22%	26
OC[C@@H]1O[C@H](CNCc2cccc(Cl)c2)[C@H](N2CCN(c3ccccn3)CC2)[C@@H]1O	5%	25µM*	1%	8
O=C1CCN(CC(O)Cc2ccccc2)c2ccc(F)cc2CN1Cc1ccccc1 (centres undefined)	·	·	·	1
CCN(CC)C(=O)[C@@H]1C[C@@H](NC(=O)c2ccn(CC)c(=O)c2)CN1C(C)=O	-3%	28µM*	-14%	-7
C#CCN(C)C(=O)[C@@H](C)C1CC[C@@]2(C)Cc3sc(NCCCC)nc3[C@@H](C)[C@@H]2[C@H]1O (some centres undefined)	33%[87.6 µM]	?	-4%[87.6 µM]	-9
SMILES	SNCA expr inh	KDM5B inhibitor	SNCA viab count	IP6K1 inh
O=C(O)C/C(=C/c1ccsc1)c1nc2ccccc2s1	·	i	·	·
COc1ccc(Nc2ccnc(N3CCC(C(=O)NC4CCCC4)CC3)n2)cc1	1%	·	-18%[12.5 µM]	-2
Cc1ccsc1C(=O)NCC1Cn2cccc2CN1C (centres undefined)	40%	32µM*	12%	-8
CCOC(=O)c1c(C)[nH]c(C)c1S(=O)(=O)NCC(=O)Nc1cc(Cl)ccc1OC	13%	i	-3%	-1
N#Cc1cccc(CN2CC(COc3ccccc3)C3(C2)CN(c2ccccc2)C3)c1 (centres undefined)	-21%[87.6 µM]	40µM*	-4%[87.6 µM]	12
Cc1c(-c2ccccc2)[nH]c2c(CNC(=O)CCn3cnnn3)cc(Cl)cc12	11%	25µM*	-3%	-14
N#Cc1cccc(N2CCC3(CCC(=O)N(CC4CCCO4)C3)CC2)n1 (centres undefined)	7%	25µM*	-4%	-5
COc1ccc(-c2cc(C(=O)NCc3ccccn3)c3cnn(C)c3n2)cc1	119%	·	-11%	2
CCNC(=O)c1cc(NC(=O)CC)cc2nc(C)ccc12	-24%	20µM*	6%	19
CC(C)C[C@H](NC(=O)[C@H](Cc1ccccc1)NC(=O)c1cnccn1)B(O)O	0.048µM*	·	?	12
